Values without a mark were called inactive.
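Note: TDF is a line of transformed human dermal fibroblasts of mesenchymal origin.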

One test relates to TDF. The experiment in a line: H1.0 immunofluorescence intensity relative to DMSO (% of DMSO); higher = stronger H1.0 induction, active = 120 or more. The conditions noted are these: concentration: 10 µM; 24 h. The procedure, abridged: (§1)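 In 384-well plates holding 800 HCC1569 or TDF cells per well in RPMI with 10% FBS, compounds were tested at 10 µM for 24 h at 37 °C in triplicate. Fixation used 3.7% formaldehyde. Staining used a rabbit anti-H1.0 antibody with an AlexaFluor 647 secondary, plus DAPI. Each value, H1.0 nuclear intensity or cell number, is a median of replicates shown as percent of the plate control, and HCC1569 values were smoothed for positional effects.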
On to `CCCCCCCCC=CCCCCCCCC(=O)NCCO` [N-Oleoylethanolamine], for which the H1.0 immunofluorescence intensity was 98.4. With `CN1CCN(CC(=O)N2c3ccccc3C(=O)Nc3cccnc32)CC1.Cl.Cl` [Pirenzepine.2HCl], the H1.0 immunofluorescence intensity is 90.5. Same read-out and setting: then `CCCCC#Cc1nc(N)c2ncn(C3OC(C(=O)NCC)C(O)C3O)c2n1` (stereo not given), with 95.2; and `NS(=O)(=O)c1cc2c(cc1Cl)NC(C1CC3C=CC1C3)NS2(=O)=O` (stereo not given) [Cyclothiazide], with 111; and `Cl.NC(N)=NC(N)=Nc1cccc(Cl)c1` [1-(m-Chlorophenyl)-biguanide hydrochloride], with 93.4. With `O=C(Nc1cccc(Cl)c1)Nc1ncc(CCNc2ncnc3ccsc23)s1`, the H1.0 immunofluorescence intensity is 103.

Turning to `Cc1cc(C(C)(C)C)c(O)c(C)c1CC1=NCCN1.Cl` [Oxymetazoline hydrochloride], the H1.0 immunofluorescence intensity was 93.9. Take `N[C@@H](Cc1cc(I)c(Oc2cc(I)c(O)c(I)c2)c(I)c1)C(=O)O` [L-thyroxine]: the H1.0 immunofluorescence intensity is 97.6. Consider `COc1nccc(-c2c(-c3ccc(F)cc3)ncn2C2CCNCC2)n1`, for which the H1.0 immunofluorescence intensity is 84.3.

On to `COc1ccc(-c2nn3c(-c4ccccn4)nnc3s2)cc1OC`, for which the H1.0 immunofluorescence intensity was 97.3. As for `CCOC(=O)c1cnc2c(cnn2CC)c1NN=C(C)C` [Etazolate], the H1.0 immunofluorescence intensity is 95.6. The same measure, in the same setting: then `C[N+]1(CCCCC[N+]2(C)CCCC2)CCCC1.O=C([O-])C(O)C(O)C(=O)O.O=C([O-])C(O)C(O)C(=O)O` [Pentolinium di[L(+)-tartrate]], with 92.6. With `Cc1cc(C(=O)Nc2cccc(C(=O)Nc3cccc(C(F)(F)F)c3)c2)on1`, the H1.0 immunofluorescence intensity was 99.6.

Turning to `CCCCCCCCCCCCCCC(O)C(O)C(N)CO` (stereo not given) [Phytosphingosine], the H1.0 immunofluorescence intensity was 124 (active).

As to `Cc1cccc(C#Cc2ccccc2)n1.Cl` [6-Methyl-2-(phenylethynyl)pyridine hydrochloride], the H1.0 immunofluorescence intensity was 91.5.

The test system of the next test is HCC1569. The test can be described thus: H1.0 immunofluorescence intensity relative to DMSO (% of DMSO); higher = stronger H1.0 induction, active = 140 or more. The conditions noted are these: concentration: 10 µM; 24 h. The procedure, abridged:
as §1
On to `CCOC(=O)C(C)(C)Oc1ccc(Cl)cc1` [Clofibrate], for which the H1.0 immunofluorescence intensity is 94.7. Consider `C=CC(C)(O)CCC1C(=C)CCC2C(C)(C)CCCC12C` (stereo not given) [Manool], for which the H1.0 immunofluorescence intensity is 90.8.

As for `NC(CCC(=O)NC(CSN=O)C(=O)NCC(=O)O)C(=O)O` (stereo not given) [S-Nitrosoglutathione], the H1.0 immunofluorescence intensity is 90.2. Turning to `CS(=O)(=O)c1ccc(-c2cc(Br)sc2-c2ccc(F)cc2)cc1`, the H1.0 immunofluorescence intensity is 95.6. `Br.CN(C)CCCC1(c2ccc(F)cc2)OCc2cc(C#N)ccc21` (stereo not given) [Citalopram hydrobromide]: the H1.0 immunofluorescence intensity is 92.5.

For the compound `Cn1ccnc1` [1-Methylimidazole], the H1.0 immunofluorescence intensity was 98.9. Consider `CC(C)(C)C(=O)OCOC(=O)[C@@H]1N2C(=O)[C@@H](/N=C/N3CCCCCC3)[C@H]2SC1(C)C`, for which the H1.0 immunofluorescence intensity is 115.

With `CCCCCC#CCC#CCC#CCC#CCCCC(=O)O` [5,8,11,14-Eicosatetraynoic acid], the H1.0 immunofluorescence intensity is 103.

Regarding `COC(=O)c1c(C)[nH]c(C)c1C(=O)c1ccccc1Cc1ccccc1`, the H1.0 immunofluorescence intensity is 129.

`CNCCC(Oc1ccccc1OC)c1ccccc1.Cl` (stereo not given) [Nisoxetine.HCl]: the H1.0 immunofluorescence intensity is 109. As to `CCC=CCC=CCC=CCC=CCC=CCCCC(=O)O`, the H1.0 immunofluorescence intensity is 96.4. As for `Cc1nc(N)sc1-c1ccnc(Nc2ccc(N3CCOCC3)cc2)n1`, the H1.0 immunofluorescence intensity is 99.1. On to `Cn1c(=O)c(-c2c(Cl)cccc2Cl)cc2cnc(Nc3ccc(N4CCOCC4)cc3)nc21`, for which the H1.0 immunofluorescence intensity is 88.3. On to `Cc1[nH]c2ccccc2c1CC(=O)N[C@@H](Cc1ccccc1)C(=O)N(C)c1ccccc1`, for which the H1.0 immunofluorescence intensity is 119. In the case of `CCCC1=C(c2ccc(O)cc2)N(c2ccc(O)cc2)NC1=C1C=CC(=O)C=C1` [1,3,5-tris(4-hydroxyphenyl)-4-propyl-1H-pyrazole], the H1.0 immunofluorescence intensity is 99.1. With `O=c1c(-c2ccc(O)cc2)coc2cc(OC3OC(CO)C(O)C(O)C3O)cc(O)c12` (stereo not given) [Genistin], the H1.0 immunofluorescence intensity is 86.4.

For the compound `NC(N)=NC(N)=Nc1ccccc1` [1-Phenylbiguanide], the H1.0 immunofluorescence intensity was 84.1. Take `CC(=O)OCC(CCn1cnc2cnc(N)nc21)COC(C)=O` [Famciclovir]: the H1.0 immunofluorescence intensity is 111. For `N=C(N)c1ccc(OCCCCCOc2ccc(C(=N)N)cc2)cc1.O=S([O-])OCCO.O=S([O-])OCCO` [Pentamidine isethionate], the H1.0 immunofluorescence intensity is 97.2. In the case of `O=c1cc(-c2ccccc2)oc2cc(O)c(O)cc12` [6,7-Dihydroxyflavone], the H1.0 immunofluorescence intensity is 101. As to `O=C(c1ccc(OCCN2CCCCC2)cc1)c1c(-c2ccc(O)cc2)sc2cc(O)ccc12` [Raloxifene], the H1.0 immunofluorescence intensity was 127. Regarding `CC(=O)Oc1ccccc1C(=O)Oc1ccc(CO[N+](=O)[O-])cc1` [4-[(nitrooxy)methyl]phenyl 2-(acetyloxy)benzoate], the H1.0 immunofluorescence intensity was 143 (active). In the case of `NS(=O)(=O)c1cc2c(cc1Cl)NCNS2(=O)=O` [Hydrochlorothiazide], the H1.0 immunofluorescence intensity was 89.9. For the compound `CC1(C)CC=C(c2ccccc2)c2cc(/C=C/c3ccc(C(=O)O)cc3)ccc21`, the H1.0 immunofluorescence intensity was 111. For the compound `COc1c(O)cc2oc(-c3ccc(O)cc3)cc(=O)c2c1O` [5,7-dihydroxy-2-(4-hydroxyphenyl)-6-methoxy-4H-chromen-4-one], the H1.0 immunofluorescence intensity is 106. Still for that read-out and setting: then `CCCCCCCCC=CCCCCCCCC(=O)NCCO` [N-Oleoylethanolamine], with 115; and `CN1CCN(CC(=O)N2c3ccccc3C(=O)Nc3cccnc32)CC1.Cl.Cl` [Pirenzepine.2HCl], with 106.

In the case of `CCCCC#Cc1nc(N)c2ncn(C3OC(C(=O)NCC)C(O)C3O)c2n1` (stereo not given), the H1.0 immunofluorescence intensity is 110. On the same count and under the same terms, then `NS(=O)(=O)c1cc2c(cc1Cl)NC(C1CC3C=CC1C3)NS2(=O)=O` (stereo not given) [Cyclothiazide], with 99.5.

For `Cl.NC(N)=NC(N)=Nc1cccc(Cl)c1` [1-(m-Chlorophenyl)-biguanide hydrochloride], the H1.0 immunofluorescence intensity was 97.1.

As for `O=C(Nc1cccc(Cl)c1)Nc1ncc(CCNc2ncnc3ccsc23)s1`, the H1.0 immunofluorescence intensity was 178 (active).

On to `Cc1cc(C(C)(C)C)c(O)c(C)c1CC1=NCCN1.Cl` [Oxymetazoline hydrochloride], for which the H1.0 immunofluorescence intensity was 94.9. Still for that read-out and setting: then `N[C@@H](Cc1cc(I)c(Oc2cc(I)c(O)c(I)c2)c(I)c1)C(=O)O` [L-thyroxine], with 96.6; and `COc1nccc(-c2c(-c3ccc(F)cc3)ncn2C2CCNCC2)n1`, with 99.5. For the compound `COc1ccc(-c2nn3c(-c4ccccn4)nnc3s2)cc1OC`, the H1.0 immunofluorescence intensity was 111. Same read-out and setting: then `CCOC(=O)c1cnc2c(cnn2CC)c1NN=C(C)C` [Etazolate], with 103; and `C[N+]1(CCCCC[N+]2(C)CCCC2)CCCC1.O=C([O-])C(O)C(O)C(=O)O.O=C([O-])C(O)C(O)C(=O)O` [Pentolinium di[L(+)-tartrate]], with 101. Regarding `Cc1cc(C(=O)Nc2cccc(C(=O)Nc3cccc(C(F)(F)F)c3)c2)on1`, the H1.0 immunofluorescence intensity was 113. For the compound `CCCCCCCCCCCCCCC(O)C(O)C(N)CO` (stereo not given) [Phytosphingosine], the H1.0 immunofluorescence intensity was 104. Consider `Cc1cccc(C#Cc2ccccc2)n1.Cl` [6-Methyl-2-(phenylethynyl)pyridine hydrochloride], for which the H1.0 immunofluorescence intensity is 96.7.

Values taken from the supplement of paper PMC7156485.
